Results taken from PubChem BioAssay AID1159580 (chemical genetic matrix, 2015).
Values joined by “and” are separate entries in the source; they are usually repeats but may differ in a detail not shown here. Identical values can stand only once. Among all 5,500 compounds or so, about 2,000 (36%) were called active. Roughly 18% stayed inconclusive and do not appear here. Cut-off read from the data, not from the text of the source: active = normalized growth mostly below about 0.91 (no sharp cut-off); inconclusive = no clear call, values can overlap the other calls; inactive = mostly above about 0.92. Some of the results follow.

Experiment: chemical genetic growth profiling, strain panel (AID 1159580);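 note: tested at 20 µM; growth read once vehicle control cultures reached saturation at 30 °C; 1 = growth at the plate median or of vehicle wells; lower values mean less growth of the strain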
Details: S. cerevisiae deletion strains, growth OD

Measured: normalized growth

COc1cnc(NS(=O)(=O)c2ccc(N)cc2)nc1
inactive: locus YAL021C, strain ccr4, active compounds read low 1.01 | locus YAL026C, strain drs2, active compounds read low 1 | locus YAL030W, strain snc1, active compounds read low 1.01 | locus YBL061C, strain skt5, active compounds read low 0.994 | locus YBR009C, strain hhf1, active compounds read low 1.01 | locus YBR021W, strain FUR4, active compounds read low 1.02 | locus YBR023C, strain chs3, active compounds read low 0.998 | locus YBR171W, strain sec66, active compounds read low 0.993 | locus YBR229C, strain ROT2, active compounds read low 0.956 | locus YBR231C, strain swc5, active compounds read low 0.991 | locus YBR279W, strain paf1, active compounds read low 0.993 | locus YCL011C, strain gbp2, active compounds read low 1 | locus YCL016C, strain dcc1, active compounds read low 0.983 | locus YCL029C, strain bik1, active compounds read low 0.98 | locus YCL069W, strain vba3, active compounds read low 1 | locus YCR088W, strain abp1, active compounds read low 1 | locus YDL005C, strain med2, active compounds read low 0.997 | locus YDL035C, strain GPR1, active compounds read low 0.996 | locus YDL040C, strain nat1, active compounds read low 1 | locus YDL074C, strain BRE1, active compounds read low 0.988 | locus YDL101C, strain DUN1, active compounds read low 0.98 | locus YDL134C, strain PPH21, active compounds read low 1 | locus YDL185W, strain tfp1, active compounds read low 0.962 | locus YDL192W, strain arf1, active compounds read low 0.972 | locus YDR001C, strain nth1, active compounds read low 0.997 | locus YDR069C, strain doa4, active compounds read low 1.01 | locus YDR101C, strain arx1, active compounds read low 0.983 | locus YDR137W, strain rgp1, active compounds read low 0.996 | locus YDR159W, strain sac3, active compounds read low 0.92 | locus YDR162C, strain NBP2, active compounds read low 0.992 | locus YDR195W, strain ref2 0.984 | locus YDR297W, strain sur2, active compounds read low 1.01 | locus YDR318W, strain mcm21, active compounds read low 0.986 | locus YDR334W, strain swr1, active compounds read low 0.998 | locus YDR335W, strain msn5, active compounds read low 0.993 | locus YDR388W, active compounds read low 0.985 | locus YDR392W, strain spt3, active compounds read low 0.925 | locus YDR502C, strain sam2, active compounds read low 0.987 | locus YEL003W, strain gim4, active compounds read low 1 | locus YEL037C, strain rad23, active compounds read low 0.999 | locus YEL061C, strain CIN8 (second series), active compounds read low 1 | locus YEL061C, strain CIN8, active compounds read low 0.979 | locus YER015W, strain faa2, active compounds read low 1 | locus YER016W, strain bim1, active compounds read low 0.998 | locus YER110C, active compounds read low 0.969 | locus YER111C, strain swi4, active compounds read low 1.01 | locus YER155C, strain BEM2 (second series), active compounds read low 1.02 | locus YER155C, strain BEM2, active compounds read low 1 | locus YER167W, strain BCK2, active compounds read low 0.99 | locus YFR010W, strain ubp6, active compounds read low 0.989 | locus YGL078C, strain dbp3, active compounds read low 0.978 | locus YGL086W, strain mad1, active compounds read low 0.985 | locus YGL167C, strain pmr1, active compounds read low 0.993 | locus YGL173C, strain kem1, active compounds read low 1.01 | locus YGL227W, strain vid30, active compounds read low 1 | locus YGL240W, strain doc1, active compounds read low 0.994 | locus YGL248W, strain PDE1, active compounds read low 0.976 | locus YGL253W, strain hxk2, active compounds read low 0.994 | locus YGR135W, strain pre9, active compounds read low 0.988 | locus YGR229C, strain SMI1, active compounds read low 1.01 | locus YGR252W, strain gcn5, active compounds read low 0.949 | locus YHR013C, strain ard1, active compounds read low 1 | locus YHR027C, strain rpn1, active compounds read low 0.982 | locus YHR030C, strain SLT2, active compounds read low 1 and 0.997 | locus YHR079C, strain IRE1 (second series), active compounds read low 0.984 | locus YHR079C, strain IRE1, active compounds read low 0.989 | locus YHR094C, strain hxt1, active compounds read low 0.984 | locus YHR129C, strain ARP1, active compounds read low 0.997 | locus YHR142W, strain chs7, active compounds read low 1 | locus YHR200W, strain rpn10, active compounds read low 0.969 | locus YIL066C, strain RNR3, active compounds read low 0.978 | locus YIL073C, strain SPO22, active compounds read low 0.999 | locus YIL125W, strain kgd1, active compounds read low 0.974 | locus YIR030C, strain dcg1, active compounds read low 0.982 | locus YJL092W, strain hpr5, active compounds read low 1 | locus YJL095W, strain BCK1 (second series), active compounds read low 0.988 | locus YJL095W, strain BCK1, active compounds read low 0.983 and 1.01 | locus YJL115W, strain asf1, active compounds read low 0.993 | locus YJL129C, strain trk1, active compounds read low 0.986 | locus YJL134W, strain LCB3, active compounds read low 0.995 | locus YJL154C, strain vps35, active compounds read low 1 | locus YJL164C, strain tpk1, active compounds read low 0.981 | locus YJL166W, strain qcr8, active compounds read low 1.01 | locus YJL168C, strain set2, active compounds read low 0.982 | locus YJL187C, strain SWE1 (second series), active compounds read low 0.965 | locus YJR043C, strain POL32, active compounds read low 0.992 | locus YJR066W, strain TOR1, active compounds read low 0.934
